Inconclusive results are not listed. Active and inactive are the calls of the source. The call rests on the fitted dose curve; in most records, active means well fitted inhibition curve with a large enough effect; inconclusive means small, poorly fitted or top-dose-only effect; inactive means no such curve, though single readings can be large or run the other way.
Potency means the concentration at half of the fitted maximal effect.

The test can be described thus: Acumen qHTS Assay for Inhibitors of the mTORC1 Signaling Pathway in MEF (Tsc2-/-, p53-/-) Cells: Hit Validation.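 Further: phospho-rpS6 Ser235/236 immunofluorescence normalized to propidium iodide cell count; nearly all actives have a fitted effect of over 65% in size.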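 On activity change, negative = inhibition: cells exposed to compound for 24 hours; plate controls were DMSO for no effect and 7.5 nM rapamycin control for full effect.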 The conditions noted are these: Acumen imaging; activity change, negative = inhibition: at 37.3 µM (top of the series).
In the case of `Cc1cccc(C(=O)Nc2c3c(nn2-c2ccc(Cl)cc2)CS(=O)(=O)C3)c1`, the activity change, negative = inhibition was 12.6%.

Take `CCOc1ccccc1Nc1nc(-c2cccc(Cl)c2)c2c(n1)-c1ccccc1OC2`: the activity change, negative = inhibition is -15.1%.

With `CC(=O)C1=C(c2ccccc2)N(C(C)=O)n2c(nnc2C2CCCCC2)S1`, the Potency is 7.36 µM (active).

Consider `CCN(c1ccccc1)S(=O)(=O)c1ccc(NC(=O)c2nc(S(C)(=O)=O)ncc2Cl)cc1`, for which the Potency was 4.14 µM (active).

As to `CCN1CCOC(=O)C1CC(=O)Nc1cc(Cl)ccc1C` (stereo unspecified), the activity change, negative = inhibition is -93.4%.

As for `COc1cc(C(=O)Nc2ccc(NC(=O)c3ccc(C(C)(C)C)cc3)cc2)cc(OC)c1OC`, the Potency is 10.4 µM (active).

`Brc1ccc(Nc2c3c(nc4nncn24)CCC3)cc1`: the activity change, negative = inhibition is 7.81%.

Consider `Nc1nc(Nc2ccccc2F)sc1C(=O)c1ccc(Cl)cc1`, for which the activity change, negative = inhibition was -5.15%.

Take `CCCCNC(=O)CSc1nc2nc(C)c(Cc3ccccc3C)c(C)n2n1`: the activity change, negative = inhibition was determined as 7.74%.

As to `CCS(=O)(=O)c1ncc(Cl)c(C(=O)N(Cc2ccccc2)c2ccc(OC)cc2)n1`, the Potency is 2.93 µM (active).

`O=C(Nc1ccc(Cl)cc1)c1cc(S(=O)(=O)N2CCCc3ccccc32)ccc1F`: the activity change, negative = inhibition is -18.3%.

With `CCNc1nc2c(c(=O)[nH]c(=O)n2C)n1CC(O)COc1ccc(Cl)cc1Cl` (stereo unspecified), the Potency was 0.147 µM (active).

On to `COc1ccc2nc(NC(=O)c3nc(S(=O)(=O)Cc4ccccc4F)ncc3Cl)sc2c1`, for which the activity change, negative = inhibition was -106%.

In the case of `Cc1cccc(N2CCN(C(=O)C3CCN(C(=O)c4cc5sccc5n4C)CC3)CC2C)c1` (stereo unspecified), the activity change, negative = inhibition is -39.1%.

As to `CCOc1cc(CNc2ccc(O)cc2)cc(Cl)c1OCc1ccccc1`, the activity change, negative = inhibition is -9.52%.

For `COc1cc(Nc2nc(SCC(=O)c3ccc(Cl)c(Cl)c3)nc3ccccc23)cc(OC)c1`, the activity change, negative = inhibition is -51.7%.
